Measured values from PubChem BioAssay AID1159580 (chemical genetic matrix, 2015).
The whole screen tested about 5,500 compounds, of which about 2,000 (36%) were called active. Another 18% or so got no clear call; they are omitted. Rule as the data show it: active = normalized growth mostly below about 0.91 (no sharp cut-off); inconclusive = no clear call, values can overlap the other calls; inactive = mostly above about 0.92. This is one part of the list.

Assay: chemical genetic growth profiling, strain panel (AID 1159580);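 also: tested at 20 µM; growth read once vehicle control cultures reached saturation at 30 °C; 1 = growth at the plate median or of vehicle wells; lower values mean less growth of the strain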
Conditions: growth OD

Measured: normalized growth

OC1=Cc2c(O)cc(O)cc2OC1(O)c1ccc(O)c(O)c1 (stereo not drawn)
inactive: S. cerevisiae deletion strains, locus YBR021W, strain FUR4, stronger effect = lower value 1.06 | S. cerevisiae deletion strains, locus YBR229C, strain ROT2, stronger effect = lower value 1 | S. cerevisiae deletion strains, locus YCL029C, strain bik1, stronger effect = lower value 0.997 | S. cerevisiae deletion strains, locus YDL035C, strain GPR1, stronger effect = lower value 1.02 | S. cerevisiae deletion strains, locus YDL074C, strain BRE1, stronger effect = lower value 0.962 | S. cerevisiae deletion strains, locus YDL101C, strain DUN1, stronger effect = lower value 0.99 | S. cerevisiae deletion strains, locus YDL134C, strain PPH21, stronger effect = lower value 0.975 | S. cerevisiae deletion strains, locus YDL185W, strain tfp1, stronger effect = lower value 0.96 | S. cerevisiae deletion strains, locus YDL192W, strain arf1, stronger effect = lower value 1 | S. cerevisiae deletion strains, locus YDR101C, strain arx1, stronger effect = lower value 1.03 | S. cerevisiae deletion strains, locus YDR162C, strain NBP2, stronger effect = lower value 0.956 | S. cerevisiae deletion strains, locus YDR318W, strain mcm21, stronger effect = lower value 1 | S. cerevisiae deletion strains, locus YDR388W, stronger effect = lower value 0.994 | S. cerevisiae deletion strains, locus YDR502C, strain sam2, stronger effect = lower value 1.01 | S. cerevisiae deletion strains, locus YER110C, stronger effect = lower value 0.993 | S. cerevisiae deletion strains, locus YER155C, strain BEM2, stronger effect = lower value 1.02 | S. cerevisiae deletion strains, locus YER167W, strain BCK2, stronger effect = lower value 1.01 | S. cerevisiae deletion strains, locus YGL078C, strain dbp3, stronger effect = lower value 0.972 | S. cerevisiae deletion strains, locus YGL086W, strain mad1, stronger effect = lower value 0.997 | S. cerevisiae deletion strains, locus YGL248W, strain PDE1, stronger effect = lower value 0.979 | S. cerevisiae deletion strains, locus YGR078C, strain PAC10, stronger effect = lower value 0.962 | S. cerevisiae deletion strains, locus YGR135W, strain pre9, stronger effect = lower value 0.972 | S. cerevisiae deletion strains, locus YGR252W, strain gcn5, stronger effect = lower value 1.1 | S. cerevisiae deletion strains, locus YHR030C, strain SLT2, stronger effect = lower value 0.984 | S. cerevisiae deletion strains, locus YHR079C, strain IRE1 (second series), stronger effect = lower value 0.995 | S. cerevisiae deletion strains, locus YHR094C, strain hxt1, stronger effect = lower value 0.995 | S. cerevisiae deletion strains, locus YHR129C, strain ARP1, stronger effect = lower value 0.985 | S. cerevisiae deletion strains, locus YHR200W, strain rpn10, stronger effect = lower value 0.997 | S. cerevisiae deletion strains, locus YIL066C, strain RNR3, stronger effect = lower value 0.991 | S. cerevisiae deletion strains, locus YIL073C, strain SPO22, stronger effect = lower value 0.972 | S. cerevisiae deletion strains, locus YIL125W, strain kgd1, stronger effect = lower value 0.989 | S. cerevisiae deletion strains, locus YIR030C, strain dcg1, stronger effect = lower value 0.989 | S. cerevisiae deletion strains, locus YJL095W, strain BCK1, stronger effect = lower value 0.965 | S. cerevisiae deletion strains, locus YJL134W, strain LCB3, stronger effect = lower value 0.997 | S. cerevisiae deletion strains, locus YJL168C, strain set2, stronger effect = lower value 0.991 | S. cerevisiae deletion strains, locus YJL187C, strain SWE1 (second series), stronger effect = lower value 0.966 | S. cerevisiae deletion strains, locus YKL009W, strain mrt4, stronger effect = lower value 0.997 | S. cerevisiae deletion strains, locus YKL068W, stronger effect = lower value 0.981 | S. cerevisiae deletion strains, locus YKL085W, strain MDH1 (second series), stronger effect = lower value 0.986 | S. cerevisiae deletion strains, locus YKL085W, strain MDH1, stronger effect = lower value 0.986 | S. cerevisiae deletion strains, locus YKL190W, strain CNB1, stronger effect = lower value 0.992 | S. cerevisiae deletion strains, locus YKR001C, strain vps1, stronger effect = lower value 1 | S. cerevisiae deletion strains, locus YLR039C, strain RIC1, stronger effect = lower value 1 | S. cerevisiae deletion strains, locus YLR058C, strain SHM2, stronger effect = lower value 0.984 | S. cerevisiae deletion strains, locus YLR102C, strain apc9, stronger effect = lower value 0.993 | S. cerevisiae deletion strains, locus YLR268W, strain sec22, stronger effect = lower value 1.02 | S. cerevisiae deletion strains, locus YLR342W, strain FKS1 (second series), stronger effect = lower value 0.935 | S. cerevisiae deletion strains, locus YLR371W, strain rom2, stronger effect = lower value 0.975 | S. cerevisiae deletion strains, locus YLR418C, strain cdc73, stronger effect = lower value 1.02 | S. cerevisiae deletion strains, locus YML016C, strain PPZ1, stronger effect = lower value 0.972 | S. cerevisiae deletion strains, locus YML032C, strain rad52, stronger effect = lower value 1.02 | S. cerevisiae deletion strains, locus YML124C, strain tub3, stronger effect = lower value 1 | S. cerevisiae deletion strains, locus YMR078C, strain ctf18, stronger effect = lower value 0.99 | S. cerevisiae deletion strains, locus YMR223W, strain ubp8, stronger effect = lower value 0.987 | S. cerevisiae deletion strains, locus YMR307W, strain GAS1, stronger effect = lower value 0.971 | S. cerevisiae deletion strains, locus YNL067W, strain RPL9B, stronger effect = lower value 0.967 | S. cerevisiae deletion strains, locus YNL153C, strain GIM3, stronger effect = lower value 0.964 | S. cerevisiae deletion strains, locus YNL233W, strain BNI4, stronger effect = lower value 0.998 | S. cerevisiae deletion strains, locus YNL250W, strain rad50, stronger effect = lower value 0.97 | S. cerevisiae deletion strains, locus YNL271C, strain bni1, stronger effect = lower value 0.978 | S. cerevisiae deletion strains, locus YNL298W, strain CLA4, stronger effect = lower value 0.986 | S. cerevisiae deletion strains, locus YNL307C, strain MCK1, stronger effect = lower value 0.999 | S. cerevisiae deletion strains, locus YNR052C, strain pop2, stronger effect = lower value 0.981 | S. cerevisiae deletion strains, locus YOL006C, strain TOP1, stronger effect = lower value 0.945 | S. cerevisiae deletion strains, locus YOL012C, strain htz1 0.48 | S. cerevisiae deletion strains, locus YOL147C, strain pex11, stronger effect = lower value 1.01 | S. cerevisiae deletion strains, locus YOR061W, strain CKA2, stronger effect = lower value 0.987 | S. cerevisiae deletion strains, locus YOR069W, strain VPS5, stronger effect = lower value 0.988 | S. cerevisiae deletion strains, locus YOR136W, strain idh2, stronger effect = lower value 1 | S. cerevisiae deletion strains, locus YOR144C, strain elg1, stronger effect = lower value 0.996 | S. cerevisiae deletion strains, locus YOR184W, strain ser1, stronger effect = lower value 1.05 | S. cerevisiae deletion strains, locus YOR316C, strain cot1, stronger effect = lower value 0.984 | S. cerevisiae deletion strains, locus YPR119W, strain clb2, stronger effect = lower value 0.995 | S. cerevisiae deletion strains, locus YPR141C, strain kar3, stronger effect = lower value 0.974 | S. cerevisiae deletion strains, locus YPR163C, strain tif3, stronger effect = lower value 0.999 | S. cerevisiae deletion strains, locus YPR167C, strain met16, stronger effect = lower value 0.999 | S. cerevisiae deletion strains, strain wtn01, stronger effect = lower value 1.01 | S. cerevisiae strains, strain wild type, stronger effect = lower value 0.998
